# In publication PMC11062922 (Nature Chemical Biology, 2023):
# Like-named read-outs stand apart in the source and are kept apart here.
# Key:
# AAK1 = tested on: AAK1; set-up: species or system human, MV4-11 + K-562 + COLO205 + SK-N-BE2 + OVCAR-8; settings: read-out: apparent Kd, n = 1
# BMP2K = tested on: BMP2K; set-up: species or system human, MV4-11 + K-562 + COLO205 + SK-N-BE2 + OVCAR-8; settings: read-out: apparent Kd, n = 1
# CLK1 = tested on: CLK1; set-up: species or system human, MV4-11 + K-562 + COLO205 + SK-N-BE2 + OVCAR-8; settings: read-out: apparent Kd, n = 1
# CLK4 = tested on: CLK4; set-up: species or system human, MV4-11 + K-562 + COLO205 + SK-N-BE2 + OVCAR-8; settings: read-out: apparent Kd, n = 1
# MELK = tested on: MELK; set-up: species or system human, MV4-11 + K-562 + COLO205 + SK-N-BE2 + OVCAR-8; settings: read-out: apparent Kd, n = 1
# Q6ZSR9 = Q6ZSR9 (human, UniProt Q6ZSR9); set-up: species or system MV4-11 + K-562 + COLO205 + SK-N-BE2 + OVCAR-8; settings: read-out: apparent Kd, n = 1
# Q6ZSR9, sequence (Q6ZSR9 whole entry, looked up): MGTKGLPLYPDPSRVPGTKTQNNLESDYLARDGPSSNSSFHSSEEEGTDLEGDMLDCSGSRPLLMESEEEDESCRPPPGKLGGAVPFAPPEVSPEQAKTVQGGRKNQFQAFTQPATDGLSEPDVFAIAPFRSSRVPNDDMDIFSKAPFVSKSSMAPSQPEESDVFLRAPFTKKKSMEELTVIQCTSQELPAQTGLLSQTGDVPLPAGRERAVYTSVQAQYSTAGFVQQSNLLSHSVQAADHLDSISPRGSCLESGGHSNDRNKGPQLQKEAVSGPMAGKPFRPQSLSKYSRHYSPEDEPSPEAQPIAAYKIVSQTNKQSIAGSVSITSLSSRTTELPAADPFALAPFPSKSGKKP
# RET = tested on: RET; set-up: species or system human, MV4-11 + K-562 + COLO205 + SK-N-BE2 + OVCAR-8; settings: read-out: apparent Kd, compound concentrations: 100 nM and 1000 nM (sheet 'Samples'), n = 1
# CSNK2A2 = tested on: CSNK2A2; set-up: species or system human, MV4-11 + K-562 + COLO205 + SK-N-BE2 + OVCAR-8; settings: read-out: apparent Kd, compound concentrations: 100 nM and 1000 nM (sheet 'Samples'), n = 1
# FLT4 = tested on: FLT4; set-up: species or system human, MV4-11 + K-562 + COLO205 + SK-N-BE2 + OVCAR-8; settings: read-out: apparent Kd, n = 1
# NUAK1 = tested on: NUAK1; set-up: species or system human, MV4-11 + K-562 + COLO205 + SK-N-BE2 + OVCAR-8; settings: read-out: apparent Kd, n = 1
# PAK4 = tested on: PAK4; set-up: species or system human, MV4-11 + K-562 + COLO205 + SK-N-BE2 + OVCAR-8; settings: read-out: apparent Kd, n = 1
# SIK2 = tested on: SIK2; set-up: species or system human, MV4-11 + K-562 + COLO205 + SK-N-BE2 + OVCAR-8; settings: read-out: apparent Kd; compound concentrations:100 nM and 1000 nM (sheet 'Samples'); n = 1
# CSNK2A1;CSNK2A3 = tested on: CSNK2A1;CSNK2A3; set-up: species or system human, MV4-11 + K-562 + COLO205 + SK-N-BE2 + OVCAR-8; settings: read-out: apparent Kd, compound concentrations: 100 nM and 1000 nM (sheet 'Samples'), n = 1
# GAK = tested on: GAK; set-up: species or system human, MV4-11 + K-562 + COLO205 + SK-N-BE2 + OVCAR-8; settings: read-out: apparent Kd, compound concentrations: 100 nM and 1000 nM (sheet 'Samples'), n = 1
# GSK3A = tested on: GSK3A; set-up: species or system human, MV4-11 + K-562 + COLO205 + SK-N-BE2 + OVCAR-8; settings: read-out: apparent Kd, compound concentrations: 100 nM and 1000 nM (sheet 'Samples'), n = 1
# GSK3B = tested on: GSK3B; set-up: species or system human, MV4-11 + K-562 + COLO205 + SK-N-BE2 + OVCAR-8; settings: read-out: apparent Kd, compound concentrations: 100 nM and 1000 nM (sheet 'Samples'), n = 1
# PRKAG1 = tested on: PRKAG1; set-up: species or system human, MV4-11 + K-562 + COLO205 + SK-N-BE2 + OVCAR-8; settings: read-out: apparent Kd; compound concentrations: 100 nM and 1000 nM (sheet 'Samples'), CATDS: 5.18818459595803E-2; n = 1
# PKN1 = tested on: PKN1; set-up: species or system human, MV4-11 + K-562 + COLO205 + SK-N-BE2 + OVCAR-8; settings: read-out: apparent Kd; compound concentrations:100 nM and 1000 nM (sheet 'Samples'); n = 1
# [1] = compound concentrations:100 nM and 1000 nM (sheet 'Samples')
smiles,measurement,setting,value
CNc1nccc(-c2ccc3c(N)n[nH]c3c2)n1 [GSK2206003A],potency estimated from few doses,"AAK1; compound concentrations: 100 nM and 1000 nM (sheet 'Samples'), CATDS: 0.11797009071744601",0.108 µM
same,potency estimated from few doses,"BMP2K; compound concentrations: 100 nM and 1000 nM (sheet 'Samples'), CATDS: 5.7170227951540302E-2",0.897 µM
same,potency estimated from few doses,"CLK1; compound concentrations: 100 nM and 1000 nM (sheet 'Samples'), CATDS: 0.21779714475359599",0.0365 µM
same,potency estimated from few doses,"CLK4; compound concentrations: 100 nM and 1000 nM (sheet 'Samples'), CATDS: 0.18290440862860499",0.048 µM
same,potency estimated from few doses,"MELK; compound concentrations: 100 nM and 1000 nM (sheet 'Samples'), CATDS: 0.103385588540624",0.145 µM
same,potency estimated from few doses,"Q6ZSR9; compound concentrations: 100 nM and 1000 nM (sheet 'Samples'), CATDS: 0.14345562945172299",0.0731 µM
same,potency estimated from few doses,RET; CATDS: 0.14057536576690199,0.076 µM
CN(C)c1ccc2c(c1)/C(=C/Nc1ccc(S(N)(=O)=O)cc1)C(=O)N2 [GW416469X],potency estimated from few doses,"AAK1; compound concentrations: 100 nM and 1000 nM (sheet 'Samples'), CATDS: 7.2948540677608101E-2",1.64 µM
same,potency estimated from few doses,"BMP2K; compound concentrations: 100 nM and 1000 nM (sheet 'Samples'), CATDS: 7.3539976386738704E-2",1.6 µM
same,potency estimated from few doses,CSNK2A2; CATDS: 7.0643002799247095E-2,1.82 µM
same,potency estimated from few doses,"FLT4; compound concentrations: 100 nM and 1000 nM (sheet 'Samples'), CATDS: 7.3701429425290094E-2",1.59 µM
same,potency estimated from few doses,"NUAK1; compound concentrations: 100 nM and 1000 nM (sheet 'Samples'), CATDS: 0.318304060181621",0.0866 µM
O=C(Nc1n[nH]c2nc(-c3ccccc3O)ccc12)C1CC1 [SB-711880],potency estimated from few doses,AAK1; [1],0.713 µM
same,potency estimated from few doses,CLK4; [1],1.23 µM
same,potency estimated from few doses,FLT4; [1],1.79 µM
same,potency estimated from few doses,MELK; [1],2.38 µM
same,potency estimated from few doses,NUAK1; [1],1.85 µM
same,potency estimated from few doses,PAK4; [1],0.357 µM
same,potency estimated from few doses,Q6ZSR9; [1],0.537 µM
same,potency estimated from few doses,SIK2,0.547 µM
Nc1nccc(-c2ccc3c(N)n[nH]c3c2)n1 [GSK1034945A],potency estimated from few doses,AAK1; [1],0.194 µM
same,potency estimated from few doses,BMP2K; [1],0.194 µM
same,potency estimated from few doses,CLK1; [1],0.0354 µM
same,potency estimated from few doses,CLK4; [1],0.025 µM
same,potency estimated from few doses,MELK; [1],0.828 µM
same,potency estimated from few doses,Q6ZSR9; [1],0.225 µM
NS(=O)(=O)c1ccc(N/C=C2\C(=O)Nc3ccc4ncsc4c32)cc1 [GW297361X],potency estimated from few doses,"AAK1; compound concentrations: 100 nM and 1000 nM (sheet 'Samples'), CATDS: 4.1332868698359997E-2",0.785 µM
same,potency estimated from few doses,"BMP2K; compound concentrations: 100 nM and 1000 nM (sheet 'Samples'), CATDS: 4.6280622165998701E-2",0.615 µM
same,potency estimated from few doses,"CLK4; compound concentrations: 100 nM and 1000 nM (sheet 'Samples'), CATDS: 3.6697746350308501E-2",1.05 µM
same,potency estimated from few doses,CSNK2A1;CSNK2A3; CATDS: 3.0344109186555501E-2,1.83 µM
same,potency estimated from few doses,CSNK2A2; CATDS: 3.6316988085140701E-2,1.07 µM
same,potency estimated from few doses,"NUAK1; compound concentrations: 100 nM and 1000 nM (sheet 'Samples'), CATDS: 0.30685592880619",0.0336 µM
same,potency estimated from few doses,"Q6ZSR9; compound concentrations: 100 nM and 1000 nM (sheet 'Samples'), CATDS: 3.8953206873676101E-2",0.902 µM
CCC(CC)(CC)n1cnc2c(N)ncnc21 [SKF-97620],potency estimated from few doses,"AAK1; compound concentrations: 100 nM and 1000 nM (sheet 'Samples'), CATDS: 2.5595683701841399E-2",1.62 µM
same,potency estimated from few doses,"CLK1; compound concentrations: 100 nM and 1000 nM (sheet 'Samples'), CATDS: 2.7794407506576899E-2",1.26 µM
same,potency estimated from few doses,"CLK4; compound concentrations: 100 nM and 1000 nM (sheet 'Samples'), CATDS: 2.9101207913204901E-2",1.1 µM
COc1ccc(Nc2nccc(NCCNC(=O)Nc3cc(C)ccc3C)n2)cc1 [GSK1379899A],potency estimated from few doses,"AAK1; compound concentrations: 100 nM and 1000 nM (sheet 'Samples'), CATDS: 4.14189738717365E-2",1.93 µM
same,potency estimated from few doses,GAK; CATDS: 4.9044286773088197E-2,1.22 µM
same,potency estimated from few doses,GSK3A; CATDS: 0.21656856359749399,0.102 µM
same,potency estimated from few doses,GSK3B; CATDS: 4.8399492982865999E-2,1.26 µM
same,potency estimated from few doses,PRKAG1,1.07 µM
Cl.Cl.NC[C@H](CC1CCCCC1)NC(=O)c1ccc(-c2ccnc3[nH]ccc23)s1.NC[C@H](CC1CCCCC1)NC(=O)c1ccc(-c2ccnc3[nH]ccc23)s1 [GSK1581428A],potency estimated from few doses,AAK1; [1],0.0545 µM
same,potency estimated from few doses,PKN1,0.538 µM
same,potency estimated from few doses,Q6ZSR9; [1],0.0627 µM
CN[C@H](C#Cc1c(F)ccc2c1/C(=C/c1[nH]ccc1OC)C(=O)N2)CO.Cl [RO0283049-001],potency estimated from few doses,"AAK1; compound concentrations: 100 nM and 1000 nM (sheet 'Samples'), CATDS: 2.8240152121160999E-2",0.574 µM
same,potency estimated from few doses,"BMP2K; compound concentrations: 100 nM and 1000 nM (sheet 'Samples'), CATDS: 7.2716114591836398E-2",0.0798 µM
same,potency estimated from few doses,CSNK2A1;CSNK2A3; CATDS: 2.0504154829503698E-2,1.69 µM
same,potency estimated from few doses,CSNK2A2; CATDS: 2.5963864867474401E-2,0.73 µM
same,potency estimated from few doses,GAK; CATDS: 2.5381960568832601E-2,0.781 µM
same,potency estimated from few doses,GSK3A; CATDS: 5.21732936396841E-2,0.145 µM
same,potency estimated from few doses,GSK3B; CATDS: 5.3689374792110299E-2,0.137 µM
same,potency estimated from few doses,"MELK; compound concentrations: 100 nM and 1000 nM (sheet 'Samples'), CATDS: 2.5364281194585201E-2",0.783 µM
same,potency estimated from few doses,"NUAK1; compound concentrations: 100 nM and 1000 nM (sheet 'Samples'), CATDS: 5.6502774837069003E-2",0.125 µM
same,potency estimated from few doses,"PAK4; compound concentrations: 100 nM and 1000 nM (sheet 'Samples'), CATDS: 2.6532527955357901E-2",0.685 µM
same,potency estimated from few doses,"Q6ZSR9; compound concentrations: 100 nM and 1000 nM (sheet 'Samples'), CATDS: 2.6998984012354399E-2",0.651 µM
same,potency estimated from few doses,RET; CATDS: 3.2863733799292097E-2,0.389 µM
